Results on 22 molecules are retold here after PubChem BioAssay AID602140 (NMMLSC, 2011).

This is one part of the list. A number with no mark means an inactive call. The rule behind the calls is not given here.

The test system of this test is Botulinum neurotoxin type F light chain protease (Clostridium botulinum). As to the kind of experiment: BoNT/F light chain protease inhibitors, confirmation, biochemical, flow cytometry, cherry pick 1 (AID 602140). The following applies: multiplex microsphere protease cleavage assay, at 10 µM, stronger effect = higher value.
Usually inhibition stands for the relative decrease from the control value, in per cent. Take `Cc1cc(S(=O)(=O)NC2CCCC2)ccc1-n1cnnn1`: the inhibition was 3.7%.
As for `CCOc1nnc(C)c2c(C)n(-c3cccc(Cl)c3)nc12`, the inhibition was 18.1%.
Then `Brc1ccc2ncnc(NCc3cccnc3)c2c1`, with -1.4%; and `COc1ccccc1C1CCN(C(=S)Nc2ccc(Br)cc2)CC1`, with 4.3%; and `CCCN1C2CCCC1CC(NC(=O)c1cccc(OC)c1)C2` (configuration not stated), with 0.9%.
Take `O=C(Nc1nnc(CCc2ccccc2)s1)C1CCCO1` (configuration not stated): the inhibition is -7%.
`COCc1cc(=O)[nH]c(SC)n1`: the inhibition is -4.2%.
As for `COc1cc2cc(CN(CCN3CCCC3)C(=O)Nc3ccccc3Cl)c(=O)[nH]c2cc1OC`, the inhibition was 0.8%.
Turning to `COC(=O)CN(c1nc(C)c(Cl)c(OC)n1)S(=O)(=O)c1ccc(C)cc1`, the inhibition was -0.3%.
Then `COc1ccc(C(=O)Nc2nc(-c3ccc(OC)cc3)c(-c3ccc([N+](=O)[O-])cc3)s2)cc1`, with 4%.
Take `O=C(O)c1cc(S(=O)(=O)NC2CCCc3ccccc32)ccc1O` (configuration not stated): the inhibition was -1.4%.
For `COc1ccccc1-n1c(-c2cc(-c3ccco3)[nH]n2)n[nH]c1=S`, the inhibition is 4%.
As to `COc1cc(C(=O)NCc2ccc3c(c2)cc(C)n3C)cc(OC)c1OC`, the inhibition is -4.7%.
Consider `O=S(=O)(NC1CCCCC1N1CCC(O)CC1)c1ccc(Cl)cc1` (configuration not stated), for which the inhibition is 2.2%.
In the case of `CC1CCc2c(sc3nc4n(c(=O)c23)CCS4)C1` (configuration not stated), the inhibition was -5.8%.
Consider `CCCSc1nc2sc3c(c2c(=O)n1-c1ccc(OC)cc1)CCN(C)C3`, for which the inhibition was 5.3%.
With `Cc1ccc(-c2nc(-c3cccnc3)sc2CC(=O)Nc2ccc(C)c(Cl)c2)cc1`, the inhibition was -18.6%.
As for `Nc1ccccc1Sc1cc(Cl)nnc1Cl`, the inhibition is -1.4%.
Then `CC1CCN(C(=O)c2ccc(S(=O)(=O)Cc3cc(F)ccc3F)c([N+](=O)[O-])c2)CC1`, with 1.2%; and `Cc1onc(-c2ccccc2Cl)c1C(=O)NCCn1ccc2ccccc21`, with -5.2%; and `CCOCC(=O)NCc1ccc2c(c1)cc(C)n2C`, with -12.1%.
Then `CCOc1ccc(NC(=O)CC(Cc2ccc(Cl)cc2)C(=O)O)cc1` (configuration not stated), with -1.5%.
